# Source: PubChem BioAssay (NCI)
# Compounds without any hit were thinned out: in the full panel of roughly 83,000, 20% have a hit.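 The endpoint reported here, percent growth, reads 100 for growth as untreated, 0 for no net growth and -100 for all cells dead.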 A number with no mark means an inactive call. Activity calls are given as the source filed them. Rule for the calls: active = growth percent below 10; inactive = the rest.
# Columns and labels:
# Assay in all cases: NCI-60 one-dose screen, 48 h (100 = growth as untreated, 0 = no growth, -100 = all killed)
# Settings in all cases: 10 µM unless noted
# [1] = test system: SK-MEL-2 melanoma
# [2] = test system: EKVX NSCLC
# [3] = test system: SN12C renal
# [4] = test system: UO-31 renal
# [5] = test system: TK-10 renal
# [6] = test system: ACHN renal
# [7] = test system: CAKI-1 renal
# [8] = test system: A498 renal
# [9] = test system: CCRF-CEM leukemia
# [10] = test system: MOLT-4 leukemia
# [11] = test system: SR leukemia
# [12] = test system: RPMI-8226 leukemia
# [13] = test system: OVCAR-8 ovarian
# [14] = test system: OVCAR-4 ovarian
# [15] = test system: IGROV1 ovarian
# [16] = test system: OVCAR-3 ovarian
# [17] = test system: HS 578T breast
# [18] = test system: NCI/ADR-RES ovarian
# [19] = test system: SK-OV-3 ovarian
# [20] = test system: OVCAR-5 ovarian
SMILES,growth [1],growth [2],growth [3],growth [4],growth [5] [%],growth [6],growth [7],growth [8],growth [9],growth [10],growth [11],growth [12],growth [13],growth [14],growth [15],growth [16],growth [17],growth [18] [%],growth [19],growth [20] [%]
Cc1c2c(cc[n+]1Cc1ccccc1)c1ccc(OCc3ccccc3)cc1n2Cc1ccccc1,-36% (active),-28.8% (active),-86.6% (active),-18.2% (active),11.8,8.54% (active),-5.76% (active),-34.5% (active),-16.2% (active),-51% (active),-52.5% (active),-21.6% (active),-70.9% (active),-3.79% (active),-65.1% (active),-97.1% (active),-35.9% (active),65,–,–
COc1cc(NCCCN(CC(C)C)CC(C)C)c2ncccc2c1,91.8%,84.5%,88.2%,81.4%,102,80.7%,92.4%,79.2%,87.5%,103%,84.9%,78%,94.5%,17.2%,80.3%,69.5%,92.3%,79.8,90.1%,–
Clc1cc(Cl)cc(N2N=C(c3cccc(Nc4ccncc4)c3)CC2c2ccc(Br)cc2)c1 (stereo not given),99.2%,67.8%,58.3%,52.1%,71.4,46.3%,48.2%,88.8%,-12.9% (active),3.97% (active),3.33% (active),21.3%,–,2.37% (active),12.3%,57.6%,46.7%,51.2,83.3%,77.2
O=C(Nc1cccc(Cl)c1)Oc1c(Br)c(Br)c(Br)c(Br)c1Br,79%,92.1%,92.7%,74.9%,99.9,104%,90.5%,78.3%,87.9%,99.7%,107%,73.2%,–,95.4%,107%,88.5%,84.3%,96.4,62.6%,102
Cc1ccc2nc3c(cc2c1)CSc1nnc(-c2ccc[nH]c2=S)n1N3,100%,102%,92.8%,64.3%,105,97.4%,78.7%,101%,104%,91.9%,83.3%,99.5%,–,109%,82.7%,99.5%,96.3%,93.4,88.8%,99.5
COc1ccc(C(=O)c2cc3c(N)c(C(=O)Nc4ccc(Br)cc4)sc3nc2C)cc1,74.4%,83.1%,84.4%,72.3%,98.8,65.5%,62.5%,83.9%,88.5%,91.2%,51.5%,77%,37.2%,0.804% (active),85.9%,65.4%,32.3%,70,62.1%,–
CCOC(=O)C1CC(=O)c2cc(OC)c(OC)cc2C1 (stereo not given),107%,114%,100%,93.6%,126,107%,120%,129%,84.6%,94.3%,89.6%,82.3%,103%,96.8%,–,110%,112%,98.5,106%,–
O=C(CN1CCOCC1)Nc1ccc2ncnc(Nc3ccc(OCc4cccc(F)c4)c(Cl)c3)c2c1,88.1%,25.1%,48.1%,30.7%,37.8,24.5%,45.8%,28%,66.7%,47.9%,64.3%,44.7%,–,72%,23.2%,58%,100%,44.7,6.86% (active),69.2
